Source: PubChem BioAssay (National Center for Advancing Translational Sciences (NCATS))
Cruzain inh Det – qHTS Assay for Promiscuous and Specific Inhibitors of Cruzain (with detergent); Cruzipain (Trypanosoma cruzi), P25779; purified cruzain, Z-FR-AMC fluorescence, 0.01% Triton; Potency, µM, for the others: max response, negative = inhibition, most hits filed as inhibitors; 0.43% of 200,000 active;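 note: plate controls were neutral wells for no effect and buffer without enzyme for full effect; nearly all actives have a fitted effect of over 40% in size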
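Purified cruzain (1.5 nM final) was preincubated with compounds for 15 min at room temperature in 100 mM sodium acetate pH 5.5, 5 mM DTT, 0.01% Triton X-100. Reaction started with 2 uM Z-FR-AMC; AMC fluorescence change over 60 s gave activity.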
Giardia FBPA inh-1 – qHTS Assay for Inhibitors of Fructose-1,6-bisphosphate Aldolase from Giardia Lamblia | Potency, µM (top dose mostly 59.6 µM), inactives show top-dose activity, negative = inhibition, most hits filed as inhibitors | 0.71% of 290,000 active | AID 2451, 2010 | purified Giardia FBPA; note: nearly all actives have a fitted effect of over 55% in size
Target sequence (A8B2U2 whole entry, looked up): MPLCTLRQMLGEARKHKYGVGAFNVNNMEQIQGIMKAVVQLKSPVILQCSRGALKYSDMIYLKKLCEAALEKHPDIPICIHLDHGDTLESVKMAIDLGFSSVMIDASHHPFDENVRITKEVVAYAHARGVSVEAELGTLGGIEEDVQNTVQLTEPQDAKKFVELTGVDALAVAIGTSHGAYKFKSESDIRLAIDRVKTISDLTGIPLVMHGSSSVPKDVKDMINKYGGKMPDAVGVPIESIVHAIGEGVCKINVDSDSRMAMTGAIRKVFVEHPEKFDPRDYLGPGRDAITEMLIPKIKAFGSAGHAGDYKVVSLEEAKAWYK
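40 nM FBPA preincubated 10 min at RT with compound (up to 57.5 uM final), then substrate plus GAPDH/TPI/NAD/arsenate coupling and diaphorase/resazurin added. Fluorescence read after 20 min at RT, 525/598 nm.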
Cruzain inh noDet – qHTS Assay for Promiscuous and Specific Inhibitors of Cruzain (without detergent) | 2.3% of 200,000 active | Cruzipain (Trypanosoma cruzi), P25779 | purified cruzain, Z-FR-AMC fluorescence, no detergent | Potency, µM, for the others: max response, negative = inhibition, usual class: inhibitors;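 note: plate controls were enzyme without inhibitor for no effect and buffer without enzyme for full effect; nearly all actives have a fitted effect of over 40% in size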
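Purified cruzain at 1.5 nM, pre-incubated 15 min with compound at room temperature in 100 mM sodium acetate pH 5.5, 5 mM DTT, 0.00005% Triton X-100. Reaction started with 2 uM Z-FR-AMC; AMC fluorescence increase over 60 s gives rate.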
Giardia growth – qHTS Assay for Inhibitors of Fructose-1,6-bisphosphate Aldolase from Giardia Lamblia: Giardia lamblia growth inhibition; shares compounds with Giardia FBPA inh-1; Giardia lamblia trophozoite growth inhibition; Potency, µM (doses to about 57.5 µM), inactives show at the highest dose activity change, negative = inhibition, most hits filed as inhibitors; 5% of 1,500 active; AID 2785, 2010;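 note: trophozoites exposed to compound for 48 h at 37 °C; nearly all actives have a fitted effect of over 70% in size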
Mammalian tox – qHTS Assay for Inhibitors of Fructose-1,6-bisphosphate Aldolase from Giardia Lamblia: Mammalian cellular toxicity. shares compounds with Giardia FBPA inh-1. mammalian cell viability counter-screen, qHTS. Potency, µM (series often up to 57.5 µM), for inactives: at the top dose viability change, negative = toxicity, usual class: inhibitors. 4% of 1,500 active. AID 2786, 2010;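 note: Chinese hamster ovary cells used as mammalian cytotoxicity surrogate; viability measured as cellular ATP by luminescence; compound exposure lasted 48 h before reading; nearly all actives have a fitted effect of over 60% in size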
Giardia FBPA inh-2 – qHTS Assay for Inhibitors of Fructose-1,6-bisphosphate Aldolase from Giardia Lamblia: Primary screen confirmation; shares compounds with Giardia FBPA inh-1; 5% of 1,500 active; Potency, µM (top dose mostly 57.5 µM), inactives show top-dose activity change, negative = inhibition, actives largely listed as inhibitors; AID 2787, 2010; purified Giardia aldolase enzyme activity, qHTS; note: nearly all actives have a fitted effect of over 45% in size
Rabbit FBPA inh – qHTS Assay for Inhibitors of Fructose-1,6-bisphosphate Aldolase from Giardia Lamblia: Rabbit FBPA Selectivity; shares compounds with Giardia FBPA inh-1; 4% of 1,500 active; AID 2794, 2010; Potency, µM (titrated, usually from 57.5 µM), without a hit: top-dose activity, negative = inhibition, usual class: inhibitors; Rabbit muscle FBPA enzyme inhibition, selectivity counter-screen; note: nearly all actives have a fitted effect of over 60% in size
Target sequence (P00883 whole entry, looked up): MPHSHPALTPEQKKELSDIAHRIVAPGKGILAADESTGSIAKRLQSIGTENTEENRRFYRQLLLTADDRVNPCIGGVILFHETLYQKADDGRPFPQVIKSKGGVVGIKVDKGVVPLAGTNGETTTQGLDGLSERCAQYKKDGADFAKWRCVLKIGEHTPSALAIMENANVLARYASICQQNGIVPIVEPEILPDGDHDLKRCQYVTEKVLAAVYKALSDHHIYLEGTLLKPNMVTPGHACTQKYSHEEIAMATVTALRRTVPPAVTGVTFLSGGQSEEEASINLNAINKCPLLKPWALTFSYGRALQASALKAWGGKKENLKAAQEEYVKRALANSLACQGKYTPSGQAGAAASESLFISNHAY
GAPDH counter – qHTS Assay for Inhibitors of Fructose-1,6-bisphosphate Aldolase from Giardia Lamblia: Coupling assay counterscreen confirmation; shares compounds with Giardia FBPA inh-1; GAPDH coupling enzyme counterscreen, biochemical, qHTS; Potency, µM (series often up to 57.5 µM), inactives show top-dose activity change, negative = inhibition, hits mostly inhibitors; 6% of 1,500 active; AID 2795, 2010; note: nearly all actives have a fitted effect of over 55% in size
Numbers without * were called inactive; ? = inconclusive; · = no result given; [ ] = dose if it differs, or a comment. This is one part of a sample in which hits are shown more often than they occur. Calls come from the whole dose curve; as a rule, active = well fitted curve in the direction sought with a large enough effect; inconclusive = small, poorly fitted or top-dose-only effect, or another doubt; inactive = no such curve, though single readings can be large; an effect the other way counts as inactive or inconclusive. Unless noted, % is set by controls: 0 for no effect and ±100 for the full control effect; potency is the fitted concentration of half-maximal effect.

SMILES	Cruzain inh Det	Giardia FBPA inh-1	Cruzain inh noDet	Giardia growth	Mammalian tox	Giardia FBPA inh-2	Rabbit FBPA inh	GAPDH counter
COc1ccccc1[C@H]1C(c2ccccc2)=NN(c2ccccc2)[C@@H]1CO	-26%	-11%[89.2 µM]	?	·	·	·	·	·
COc1cc(C(c2c(C)[nH][nH]c2=O)c2c(C)[nH][nH]c2=O)cc([N+](=O)[O-])c1O	·	16µM*	·	-29%	-12%	5.6µM*	?	-16%
O=C(O)CCCc1ccc2ccc3ccccc3c2c1	3%	·	4%	·	·	·	·	·
CCN(CC)c1nc(SCC(=O)O)nc(N(CC)CC)n1	3%	?	-2%	·	·	·	·	·
CCCn1nnc(NC(=S)NC(=O)/C=C/c2ccco2)n1	·	16µM*	·	7%	6%	-3%	2%	12%
Cc1ccc(C(=O)NC(=S)N2CCN(C)CC2)cc1	2%	-22%	-1%	·	·	·	·	·
Cc1nc(NC(=S)NC(=O)c2ccco2)sc1C(=O)N(C)C	·	10µM*	·	-5%[38.3 µM]	-14%	-2%	7%	5%
O=[N+]([O-])c1ccc(Cl)c(CNc2ncnc3c2ncn3[C@@H]2CCCCO2)c1	1%	·	0%	·	·	·	·	·
O=C(N/N=C/c1ccccn1)c1cccc(S(=O)(=O)Nc2ccccc2Cl)c1	·	16µM*	·	?	-10%	6%	-20%	?
COc1cccc(/C=N/Nc2nnc(C)n2N)c1OCc1ccccc1Cl	2%	5%	13%	·	·	·	·	·
CCC(=O)C1=C(c2cccc(OC)c2)N(C(=O)CC)n2c(nnc2C2CCCCC2)S1	-3%	·	-6%	·	·	·	·	·
O=C(O)/C(Cc1ccc([N+](=O)[O-])cc1)=N/O	3%	·	-8%	·	·	·	·	·
O=C(NCc1ccc(F)cc1)C1CCN(S(=O)(=O)c2ccc3c(c2)CCCN3C(=O)C2CCC2)CC1	-2%	·	17%	·	·	·	·	·
COc1ccc(OC)c(CN2CCN(Cc3cc(OC)c(OC)c(OC)c3)CC2)c1	·	-27%	·	·	·	·	·	·
CCCC1=C/C(=C/c2ccc(-c3ccccc3OC)o2)C(=O)O1	-21%	-3%	?	·	·	·	·	·
COc1ccc(CN[C@H](C)C(=O)O)cc1	4%	·	-2%	·	·	·	·	·
O=C(CSc1nc2c(oc3ccccc32)c(=O)n1-c1ccccc1F)Nc1ccccc1	-1%	·	-25%	·	·	·	·	·
COc1ccc(CNCc2cc3c(cc2[N+](=O)[O-])OCO3)cc1	·	13µM*	·	?	-4%	-14%	-7%	1%
CC(=O)Nc1ccn(C2CC3OCC(NC(=O)C(Cc4ccccc4)NC(=O)OC(C)(C)C)C3O2)c(=O)n1 (stereo not drawn)	·	8%	·	·	·	·	·	·
CCc1ccc(CNC(=O)Cn2nc(C)c3nn(-c4ccc(Cl)cc4)c(C)c3c2=O)cc1	3%	·	-8%	·	·	·	·	·
CCC(=O)NNC(=S)NC(=O)c1ccc(C)cc1	·	18µM*	·	?	-5%	23%	-1%	13%
Nc1ccc2nc(-c3cccc(-c4nc5ccc(N)cc5[nH]4)c3)[nH]c2c1	·	-21%	·	·	·	·	·	·
Fc1cccc(/C=N/NC(=S)Nc2ccccc2Cl)c1	-7%	-12%	?	·	·	·	·	·
COc1ccc(CN2CCN(Cc3ccco3)CC2)cc1OC	·	13µM*	·	-6%[10.4 µM]	-6%	0%	8%	8%
O=C(O)C(Oc1nc(=S)[nH]c(=S)[nH]1)(c1ccc(Cl)cc1)c1ccc(Cl)cc1	3%	·	1%	·	·	·	·	·
SMILES	Cruzain inh Det	Giardia FBPA inh-1	Cruzain inh noDet	Giardia growth	Mammalian tox	Giardia FBPA inh-2	Rabbit FBPA inh	GAPDH counter
COc1ccc(C(=O)Nc2cc(C)nn2-c2nc3ccccc3[nH]2)c(OC)c1	·	18µM*	·	0%	?	1%	6%	-3%
COc1cc(/C=C2\SC(=S)N(Nc3ccccc3)C2=O)cc(OC)c1OC	-1%	0%	14%	·	·	·	·	·
COc1ccc(NC(=O)CNC(c2ccccc2)c2ccccc2)cc1	·	20µM*	·	-11%	3%	-2%	1%	-1%
Cc1cccc(C(=O)O)c1C[C@H]1NCC[C@H]2c3ccccc3N[C@@H]12	2%	·	-5%	·	·	·	·	·
Cc1cc(C)c(S(=O)(=O)/N=C2/C=C(Sc3ncn[nH]3)C(=O)c3ccccc32)cc1C	-12%	0.79µM*	?	14µM*	20µM*	6.3µM*	7.1µM*	5µM*
CCCCNC(=O)CCn1c(=O)c2cccn2c2cccnc21	3%	·	3%	·	·	·	·	·
CC1CCc2c(sc(NC(=O)COc3ccccc3C(C)(C)C)c2C#N)C1 (stereo not drawn)	-1%	·	-8%	·	·	·	·	·
O=C(Cn1c(C(=O)N2CCN(C3CCCCC3)CC2)cc2sccc21)c1ccccc1	3%	1%	0%	·	·	·	·	·
COc1cc2c(cc1OC)CN(C(=O)CN1CCN(S(=O)(=O)c3ccccc3Br)CC1)CC2	·	16µM*	·	3%	-5%	1%	-5%	9%
CC(C)(C)c1cc(Cl)ccc1OCCn1ccnc1	·	18µM*	·	5%	12%	-11%	0%	-21%
Cc1ccco1	0%	·	0%	·	·	·	·	·
COc1ccc(/C=N/NC2=NS(=O)(=O)c3ccccc32)cc1OC	·	10µM*	·	11%[10.4 µM]	27%	13%	12%	-7%
S=C(NCc1ccccc1)Nc1cccc2cnccc12	·	-22%	·	·	·	·	·	·
O=C1C(=O)c2ccccc2-c2ccccc21	?	0.14µM*	?	13µM*	20µM*	1.1µM*	0.89µM*	1.1µM*
Cc1cc(C(=O)Nc2nnc(C3CCCCC3)s2)cs1	13%	-2%	?	·	·	·	·	·
